Assay [1] concerns the target Retinoic acid receptor RXR-alpha (Homo sapiens) (UniProt P19793). As to the kind of experiment: qHTS assay to identify small molecule agonists of the RXR signaling pathway (AID 1159527; calls by dose curve; further: nearly all actives have a fitted effect of over 35% in size). Put shortly: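 qHTS of the Tox21 10K library in GeneBLAzer RXR-alpha HEK 293T cells carrying a beta-lactamase reporter […]; 16 hr treatment, 9-cis retinoic acid as agonist control, FRET read-out.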

Assay [2] is described as follows: qHTS assay to identify small molecule antagonists of the retinoid acid receptor (RAR) signaling pathway - cell viability counter screen (AID 1159551). Further: nearly all actives have a fitted effect of over 35% in size. Put shortly: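 Retinol-stimulated (1 uM final) C3RL4 cells, compound 6 h, 37 C; readout CellTiter-Glo luminescence (ATP) after 30 min RT incubation.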
Assay [3] in a line: qHTS assay to identify small molecule antagonists of the estrogen related receptor (ERR) signaling pathway from Tox21 library - cell viability counter screen (AID 1224834). Further: nearly all actives have a fitted effect of over 30% in size. The method, boiled down:
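After 17.5 h of compound exposure at 37 C, ERR cells are incubated with CellTiter-Fluor for 30 min and fluorescence intensity serves as the viability measure.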

In assay [4] the target is Luciferin 4-monooxygenase (Photinus pyralis) (UniProt P08659). As to the kind of experiment: qHTS assay to identify small molecule inhibitors of firefly luciferase (AID 1224835). Further: series mostly up to about 120 µM; nearly all actives have a fitted effect of over 25% in size. The method, boiled down:
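Inhibition of purified Photinus luciferase is measured by luminescence. Substrate levels (D-luciferin, ATP) sit at their KM values. Each compound is tested in a concentration series.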

The nature of assay [5]: qHTS assay to identify small molecule agonists of the constitutive androstane receptor (CAR) signaling pathway - cell viability counter screen (AID 1224836). Further: series mostly up to about 92 µM; nearly all actives have a fitted effect of over 45% in size. Put shortly: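 Counter screen multiplexed with the CAR reporter readout: HepG2 cells co-transfected with hCAR and the CYP2B6-2.2kb construct receive a 15-concentration compound series and 0.75 uM PK11195 (final), then CellTiter-Fluor fluorescence is read after 23 h.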

Assay [6] in a line: qHTS assay to identify small molecule antagonists of the constitutive androstane receptor (CAR) signaling pathway - cell viability counter screen (AID 1224837). Further: series mostly up to about 92 µM; nearly all actives have a fitted effect of over 45% in size. Put shortly:
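Counter screen run in HepG2-CYP2B6-hCAR cells: 4 hr settle, compound titration (15 concentrations) with 50 nM CITCO, 23 hr at 37 C/5% CO2, CellTiter-Fluor fluorescence.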

In assay [7] the target is Nuclear receptor subfamily 1 group I member 3 (Homo sapiens) (UniProt Q14994). The assay is described as follows: qHTS assay to identify small molecule antagonists of the constitutive androstane receptor (CAR) signaling pathway (AID 1224838).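 Further: HepG2 cells stably expressing hCAR with CYP2B6 luciferase reporter stimulated by CITCO; nearly all actives have a fitted effect of over 40% in size.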 Put shortly: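 Cell line: HepG2 double-stable for hCAR and CYP2B6-2.2kb reporter. Agonist: CITCO, 50 nM final. Compounds: 15 concentrations, 24 h, 37 C. Detection: ONE-Glo luminescence.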
Nuclear receptor subfamily 1 group I member 3 (Homo sapiens), sequence (Q14994 whole entry, looked up): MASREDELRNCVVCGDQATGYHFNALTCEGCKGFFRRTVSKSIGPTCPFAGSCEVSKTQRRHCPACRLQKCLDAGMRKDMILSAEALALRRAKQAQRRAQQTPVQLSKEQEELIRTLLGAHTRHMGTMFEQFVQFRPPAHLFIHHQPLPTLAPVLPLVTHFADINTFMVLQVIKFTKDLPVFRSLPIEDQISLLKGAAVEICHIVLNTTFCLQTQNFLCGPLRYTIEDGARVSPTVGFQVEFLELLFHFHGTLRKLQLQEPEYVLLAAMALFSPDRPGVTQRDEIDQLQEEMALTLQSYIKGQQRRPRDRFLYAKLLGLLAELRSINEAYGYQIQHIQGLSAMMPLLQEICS

Assay [8] has the same target. As to the kind of experiment: qHTS assay to identify small molecule agonists of the constitutive androstane receptor (CAR) signaling pathway (AID 1224839). Further: nearly all actives have a fitted effect of over 15% in size. Further: potency means the concentration at half of the fitted maximal effect. On activation: series mostly up to about 92 µM. Put shortly: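 A 15-concentration quantitative screen uses HepG2 cells co-transfected stably with human CAR and CYP2B6-2.2kb reporter. Treatment lasts 24 h with 0.75 uM PK11195 final present; ONE-Glo luminescence is the signal.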

Assay [9] is described as follows: qHTS assay to identify small molecule antagonists of the estrogen related receptor signaling pathway with the pleiotropic PPARgamma coactivator (PGC) from Tox21 10K library - cell viability counter screen (AID 1224840; active means well fitted cell-killing curve with a large enough effect in the repeat runs, not every such curve was filed as active; further: nearly all actives have a fitted effect of over 40% in size). Put shortly: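 Following seeding of 2,000 PGC/ERR cells/well and 6 hours' incubation, test compounds were delivered in DMSO. The plates then sat 17.5 hours at 37 C before a fluorogenic live-cell protease reagent (CellTiter-Fluor) was read after 30 min.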

The target in assay [10] is Thyrotropin receptor (Homo sapiens) (UniProt P16473). As to the kind of experiment: qHTS assay to identify small molecule agonists of the thyroid stimulating hormone receptor (TSHR) signaling pathway (AID 1224843; calls by dose curve; further: nearly all actives have a fitted effect of over 45% in size). Put shortly:
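HEK293 cells stably bearing the thyrotropin receptor were plated at 800 cells/well and challenged with compound (30 min, RT). Accumulated cAMP was quantified via cAMP-d2 competing for cryptate-tagged antibody.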

Assay [11] can be described thus: qHTS assay to identify small molecule agonists of the hypoxia (HIF-1) signaling pathway - cell viability counter screen (AID 1224844; calls by dose curve; further: nearly all actives have a fitted effect of over 50% in size). Put shortly: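 Cells (HRE-bla ME-180, 2,000 per well) sat 5 hrs at 37C, got compound for 17 hrs, were read for CCF4-AM FRET, and were finally lysed with CellTiter-Glo for a 30 min room-temperature luminescence read.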
A short description of assay [12]: qHTS assay to identify small molecule agonists of H2AX (AID 1224845; active means well fitted activation curve with a large enough effect in the signal ratio in the repeat runs, not every such curve was filed as active; the % refers to the signal ratio). The method, boiled down: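 Phospho-H2AX Ser139 measured by HTRF (ex 320 nm; em 665 and 620 nm) after 24 hr antibody incubation. Compounds, 15 concentrations, 0.76% DMSO, were applied to CHO-K1 cells for 3hr at 37C before lysis.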
Assay [13] is described as follows: qHTS assay to identify small molecule agonists of the hypoxia (HIF-1) signaling pathway (AID 1224846; active means well fitted activation curve with a large enough effect in the signal ratio in the repeat runs, not every such curve was filed as active; the % refers to the signal ratio). Put shortly: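 A low-serum medium (0.5% dialyzed FBS) holding 2,000 HRE-bla ME-180 cells per well is preincubated for 5 hrs, dosed with compounds by pintool, and kept a further 17 hrs at 37C, 5% CO2 before CCF4-AM FRET detection of beta-lactamase.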
The nature of assay [14]: qHTS assay to identify small molecule agonists of H2AX - cell viability counter screen (AID 1224847; calls by dose curve; further: top concentration of the series differs between compounds; nearly all actives have a fitted effect of over 30% in size). Put shortly:
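We seed wild-type CHO-K1 cells overnight, treat them for 3 hr at 37C with compounds in 15-concentration series, and quantify remaining viability by CellTiter-Glo luminescence.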

Assay [15] in a line: qHTS assay to identify small molecule antagonists of the retinoic acid receptor (RAR) signaling pathway (AID 1159552; further: nearly all actives have a fitted effect of over 50% in size). The method, boiled down: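 Quantitative HTS in C3RL4 RARE-luciferase reporter cells. Compounds were added with 1 uM (final) retinol; luminescence was read after 6 hr.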
Assay [16] in a line: qHTS assay to identify small molecule agonists of the retinoic acid receptor (RAR) signaling pathway (AID 1159553). The method, boiled down:
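Reporter readout comes from luciferase under RARE control in C3RL4 cells; compound exposure lasts 6 hr at 37 C in 5% CO2, and luminescence is recorded following a 30 min room-temperature incubation with reagent.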

Assay [17] can be described thus: qHTS assay to identify small molecule antagonists of the estrogen related receptor signaling pathway with the pleiotropic PPARgamma coactivator (PGC) from Tox21 10K library (AID 1224841; call rule not given here; further: series mostly up to about 92 µM; actives are mostly falling curves and most rising ones were filed inactive; nearly all actives have a fitted effect of over 50% in size). The method, boiled down:
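qHTS antagonist format: PGC/ERR cells, 2k/well, compound in DMSO by pin transfer after 6 h attachment, 18 h treatment at 37 C, One-Glo luminescence read at 30 min.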

Assay [18] is described as follows: qHTS assay to identify small molecule agonists of the estrogen related receptor signaling pathway with the pleiotropic PPARgamma coactivator (PGC) from Tox21 10K library (AID 1224842). Further: nearly all actives have a fitted effect of over 15% in size. The method, boiled down: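 Luminescence from One-Glo (30 min, room temperature) measured after PGC/ERR cells had 18 h at 37 C with pinned compound (23 nL in DMSO). Cells had been seeded at 2,000 per well and pre-incubated 6 h.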

Assay [19] can be described thus: qHTS assay to identify small molecule antagonists of the estrogen related receptor (ERR) signaling pathway from Tox21 library (AID 1224848). Further: nearly all actives have a fitted effect of over 50% in size. Put shortly: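 Reading was by luminescence 30 min after ONE-Glo addition. Before that, ERR cells at 2,000 per well had rested 6 h at 37 C/5% CO2 and then received pin-tooled compounds in DMSO for 18 h at 37 C.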

Each structure is given as a SMILES string. Results filed as inconclusive are left out. Unmarked numbers belong to inactive results. Active and inactive are the calls of the source. Unless noted, the call rests on the fitted dose curve; in most records, active means well fitted curve in the direction sought with a large enough effect in the repeat runs; inconclusive means weak or mixed curves; inactive means no such curve, though single readings can be large; an effect the other way counts as inactive or inconclusive.

Luciferin 4-monooxygenase (Photinus pyralis), sequence (P08659 whole entry, looked up): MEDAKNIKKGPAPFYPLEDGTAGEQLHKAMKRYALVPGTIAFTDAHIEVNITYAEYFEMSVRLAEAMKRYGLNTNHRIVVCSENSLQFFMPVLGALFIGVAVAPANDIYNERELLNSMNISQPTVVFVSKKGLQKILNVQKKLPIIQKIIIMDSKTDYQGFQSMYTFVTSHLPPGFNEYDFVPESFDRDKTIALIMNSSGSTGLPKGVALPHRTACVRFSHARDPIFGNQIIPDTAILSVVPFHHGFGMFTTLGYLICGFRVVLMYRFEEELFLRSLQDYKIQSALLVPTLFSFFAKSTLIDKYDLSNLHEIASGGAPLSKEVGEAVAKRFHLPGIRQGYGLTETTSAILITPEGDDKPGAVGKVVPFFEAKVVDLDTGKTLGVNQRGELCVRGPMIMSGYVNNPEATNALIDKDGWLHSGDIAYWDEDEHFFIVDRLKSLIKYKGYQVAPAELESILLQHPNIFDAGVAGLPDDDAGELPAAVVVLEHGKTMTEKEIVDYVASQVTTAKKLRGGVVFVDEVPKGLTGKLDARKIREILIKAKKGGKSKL
Retinoic acid receptor RXR-alpha (Homo sapiens), sequence (P19793 whole entry, looked up): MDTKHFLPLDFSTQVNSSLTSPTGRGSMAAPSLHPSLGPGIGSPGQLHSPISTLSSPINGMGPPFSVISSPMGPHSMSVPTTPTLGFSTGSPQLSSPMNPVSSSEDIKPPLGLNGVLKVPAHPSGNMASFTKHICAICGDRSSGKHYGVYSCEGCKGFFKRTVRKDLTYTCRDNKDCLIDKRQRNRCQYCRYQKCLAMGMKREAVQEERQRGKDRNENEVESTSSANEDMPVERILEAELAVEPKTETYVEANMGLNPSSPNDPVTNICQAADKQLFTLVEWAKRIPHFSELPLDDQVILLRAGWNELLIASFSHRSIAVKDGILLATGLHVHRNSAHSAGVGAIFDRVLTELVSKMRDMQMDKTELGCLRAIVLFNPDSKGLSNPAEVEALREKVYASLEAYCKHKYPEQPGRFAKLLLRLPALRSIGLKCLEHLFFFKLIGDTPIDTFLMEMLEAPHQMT
Thyrotropin receptor (Homo sapiens), sequence (P16473 whole entry, looked up): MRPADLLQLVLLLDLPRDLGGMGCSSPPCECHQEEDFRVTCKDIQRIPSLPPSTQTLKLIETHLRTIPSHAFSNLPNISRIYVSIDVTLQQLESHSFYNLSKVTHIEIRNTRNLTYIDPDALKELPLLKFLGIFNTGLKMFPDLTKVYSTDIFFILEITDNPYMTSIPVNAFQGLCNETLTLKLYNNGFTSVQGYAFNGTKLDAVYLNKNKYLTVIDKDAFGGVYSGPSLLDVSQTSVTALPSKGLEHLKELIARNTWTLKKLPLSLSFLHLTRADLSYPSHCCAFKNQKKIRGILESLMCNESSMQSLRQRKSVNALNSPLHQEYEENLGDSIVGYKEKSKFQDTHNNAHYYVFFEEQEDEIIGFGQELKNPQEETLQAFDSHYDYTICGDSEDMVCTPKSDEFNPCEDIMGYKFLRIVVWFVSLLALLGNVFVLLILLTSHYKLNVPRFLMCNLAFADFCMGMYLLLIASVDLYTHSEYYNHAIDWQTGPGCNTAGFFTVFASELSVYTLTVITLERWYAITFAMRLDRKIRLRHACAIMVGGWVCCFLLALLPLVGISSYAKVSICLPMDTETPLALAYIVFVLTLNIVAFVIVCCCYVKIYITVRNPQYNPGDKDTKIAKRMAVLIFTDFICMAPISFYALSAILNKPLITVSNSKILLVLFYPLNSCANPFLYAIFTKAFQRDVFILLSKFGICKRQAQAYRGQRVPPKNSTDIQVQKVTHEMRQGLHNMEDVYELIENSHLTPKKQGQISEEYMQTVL

In the case of `O=C(CN1CCNCC1)NC1CCCCC1`, the Potency result in [1], in [4], in assay [7] and in assay [8] was “inactive” in each case. Also, the compound was classed as inactive in assay [2], in assay [3], in assay [5], in [6], in assay [9] and in assay [10]. The result in [11], in assay [12], in [13] and in [14] was inactive.

For `CCO`, the Potency entry in assay [1], in [16], in [7] and in assay [8] was “inactive” in each case. Also, the compound was called inactive in assay [2], in [15], in [3], in [5], in assay [6] and in assay [9]. The call in assay [10], in assay [11], in [12], in assay [13] and in [14] was inactive.

For the compound `c1ccc(-c2nn[nH]n2)cc1`, the Potency entry in [1], in assay [16], in assay [7], in assay [8] and in assay [19] was “inactive” in each case. In addition, the call in [2], in assay [15], in assay [5], in assay [6], in assay [9] and in assay [17] was inactive. Moreover, the compound was classed as inactive in assay [18], in [12] and in assay [13].

For `O=C(O)CSCC(=O)NC1CCSC1=O` (stereo unspecified), the Potency entry in assay [1], in assay [16], in assay [4], in assay [7] and in assay [8] was “inactive” throughout. Further, the compound was called inactive in [2], in [15], in assay [3], in assay [5], in assay [9] and in assay [10]. Further, the outcome in assay [11], in assay [12], in [13] and in [14] was inactive.

Consider `CC(C)COC(=O)c1ccccc1`, for which the Potency entry in assay [1], in [16], in assay [7] and in assay [8] was “inactive” each time. Further, the compound was called inactive in assay [2], in [15], in [5], in [9], in [10] and in assay [12]. The outcome in [13] and in [14] was inactive.

Consider `COc1c2occc2c(OC)c2c(=O)cc(C)oc12`, for which the Potency result in assay [1] and in assay [7] was “inactive” each time. Besides, the compound was called inactive in [2], in [15], in [3], in assay [5], in assay [6] and in [9]. Further, the compound was called inactive in [10], in assay [11], in [12] and in [14]. Further, in assay [8], the Potency was 13.3 µM (active).

Regarding `CCOc1cccc(N)c1`, the Potency result in [1], in assay [16], in assay [4], in [7] and in assay [8] was “inactive” each time. For the same compound, the result in assay [2], in [15], in assay [3], in [5], in assay [6] and in assay [9] was inactive. For the same compound, the result in [10], in assay [11], in assay [12], in assay [13] and in assay [14] was inactive.

Turning to `OC1OCCOC1O` (stereo unspecified), the Potency result in [1], in assay [16], in assay [4], in assay [7] and in [8] was “inactive” in each case. Also, the call in assay [2], in assay [15], in assay [3], in [5], in assay [6] and in assay [9] was inactive. Besides, the compound was called inactive in assay [10], in assay [11], in assay [12], in [13] and in assay [14].

Turning to `CC(C)C[C@@H]1[C@H](c2ccccc2)OC(=O)N1CCCN1CCCCCC1`, the Potency entry in assay [1], in [16], in [4], in assay [7], in assay [8] and in assay [19] was “inactive” each time. The result in assay [2], in assay [3], in [5], in [6], in assay [9] and in [17] was inactive. The compound was called inactive in assay [18], in [12], in assay [13] and in assay [14].

The values above are taken from PubChem BioAssay (Tox21).
